In PubChem BioAssay (NCI) one finds growth data, which are given here for 40 compounds.

About 83,000 compounds went through this panel and 20% of them were active in at least one assay; those are over-represented in the sample as a whole.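 Method: cells in 96-well plates; compound added at one concentration; 48 h incubation; percent growth measured; values under 10 scored active.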 A number with no mark means an inactive call. Active and inactive are the calls of the source.

For this assay, the system named is MDA-MB-468 breast. In words: NCI-60 one-dose screen, 48 h (100 = growth as untreated, 0 = no growth, -100 = all killed). The conditions noted are these: 10 µM unless noted.
As to `CC(CN1CCN(CC(C)Nc2ccnc3cc(Cl)ccc23)CC1)Nc1ccnc2cc(Cl)ccc12` (stereo not given), the growth was -62.8% (active).

For `CCOC(=O)c1c(C)nc2c(c1N)/C(=C/c1cccs1)C(=O)N2Cc1ccccc1`, the growth is 47.6%.

With `NC(N)=N/N=C(/c1ccccc1)c1ccccc1F`, the growth was 29.1%.

On to `Cc1ccc2[nH]c(-c3ccc(S(C)(=O)=O)cc3)c(/C=N/N=C(N)N)c2c1`, for which the growth is 81.1%.

For `CN1CCN(c2ccc(NC(=O)Nc3ccc4c(ccn4-c4cccc(C(N)=O)n4)c3)cc2C(F)(F)F)CC1`, the growth is 42.8%.

On to `COc1cccc(C(=O)NNc2nc(N3CCN(C4CCCCC4)CC3)nc(N3CCN(C(c4ccccc4)c4ccccc4)CC3)n2)c1`, for which the growth is 13.6%.

Regarding `Nc1c(C(=O)Nc2cccc(C(F)(F)F)c2)sc2nc3c(cc12)CCCCC3`, the growth was -9.93% (active).

With `COc1ccccc1/C=C/C(=O)Nc1ccc(F)cc1`, the growth was 105%.

As to `CN1CCN=C1c1ccc(NC(=O)c2ccc(C(=O)Nc3ccc(C4=NCCN4C)cc3)cc2)cc1`, the growth is 81.2%.

With `O=C1/C(=C/c2ccccc2[N+](=O)[O-])COc2ccc(O)c(O)c21`, the growth was -58% (active).

Turning to `O=S1(=O)N(CCNc2nccc(-c3c(-c4cccc(O)c4)nc4sccn34)n2)CCN1Cc1ccccc1`, the growth is 94.4%.

With `COC(=O)/C(CCC=C(C)C)=C1\[C@@H](OC(C)=O)C[C@@]2(C)[C@H]1CC(=O)N[C@H]1[C@@]3(C)CCNC(=O)[C@@H](C)[C@@H]3CC[C@@]12C`, the growth is 99.7%.

`Cc1ccc(-c2nc([P+](c3ccccc3)(c3ccccc3)c3ccccc3)c(N3CCOCC3)o2)cc1`: the growth was -27.6% (active).

Turning to `CC1Cc2c(ncnc2-n2cnc3ccccc32)N(C)c2ccccc21` (stereo not given), the growth was 9.47% (active).

For `Cc1ccc(/C(N)=N/C(N)=N/c2nc3ccccc3s2)cc1`, the growth is 88.8%.

For `Fc1ccc2[nH]cc(-c3nc(-c4c[nH]c5ncccc45)cs3)c2c1`, the growth was 34.9%.

For the compound `Cc1ccc(S(=O)(=O)Oc2ccc3c4c(c(=O)oc3c2)CCCCC4)cc1`, the growth is 35.5%.

`O=C1c2ccc3c4c(ccc(c24)C(=O)N1CCCCO)C(=O)N(CCCCO)C3=O`: the growth is -29.2% (active).

In the case of `CCc1cc2c(c3ccc(C(=O)CBr)cc13)CCCC2`, the growth is 111%.

Take `N/C(=N\C(N)=N\c1nc2ccccc2s1)c1cccc(Br)c1`: the growth was 90.6%.

For `O=C1c2cc([N+](=O)[O-])ccc2-c2cc(Cl)c(NC(=O)C(F)(F)F)cc21`, the growth was -17.9% (active).

For the compound `COc1ccc(-c2cc(-c3ccc(Cl)cc3)nc(NCCCCNc3ccnc4cc(Cl)ccc34)n2)cc1`, the growth was 75.1%.

Regarding `O=C1C(Cl)=C(NCCCCCCNC2=C(Cl)C(=O)c3ccccc3C2=O)C(=O)c2ccccc21`, the growth is 89.2%.

As for `CCc1cc(C)cc(O)c1`, the growth was 94.7%.

For the compound `O=c1[nH]c(-c2ccc(Cl)cc2)cn1-c1ccc(-n2cc(-c3ccc(Cl)cc3)[nH]c2=O)cc1`, the growth was 103%.

With `Cc1cc2[nH]c(=O)c3c4ncccc4cn3c2cc1C`, the growth is 23.2%.

Turning to `CCCCOC(=O)c1ccc(C(C)C)cc1`, the growth was 100%.

With `COc1ccc(/C=C/C(=O)c2cc3c(N)c(C(=O)Nc4ccccc4C)sc3nc2C)cc1`, the growth is 16.3%.

For the compound `O=C(/C=C/c1cccc(O)c1)c1cccc(-n2cc(-c3ccc4ccccc4c3)[nH]c2=O)c1`, the growth is -79.7% (active).

Turning to `Clc1ccc(/C=C/c2ccccn2)c(Cl)c1`, the growth was 29.3%.

Consider `CSc1nnc2c(=O)n(C)c(=O)n(C)c2n1`, for which the growth was 108%.

Consider `O=C1c2cc3c(cc2-c2c1c1ccc(F)cc1c(=O)n2C[C@H](O)[C@H](O)[C@H](O)CO)OCO3`, for which the growth was -39.9% (active).

For `NC1=CC(=O)c2cccnc2C1=O`, the growth was -50.8% (active).

Take `NC(N)=N/N=C/c1ccc(-c2ccc(-c3cc(Cl)cc(Cl)c3)s2)cc1`: the growth is -47.1% (active).

For the compound `NC(=O)NCCO`, the growth is 102%.

As for `Cc1c(Cl)cccc1NC(=O)CCCl`, the growth is 108%.

Consider `C=CCOc1ccc(Cl)cc1Cl`, for which the growth is 111%.

On to `COc1ccc(-c2nnc(SCC(=O)Nc3ccc(C(=O)/C=C/c4ccc(Cl)cc4)cc3)o2)cc1OC`, for which the growth was 99.4%.

Consider `CS(=O)(=O)c1ccc(-n2cc(/C=C/C(=O)c3ccc(NC(=O)CO[N+](=O)[O-])cc3)c(-c3ccc(Cl)cc3)n2)cc1`, for which the growth is 94.1%.

As to `Cc1nc2n[nH]c(N)c2nc1C`, the growth is 100%.
